In PubChem BioAssay:
For some of these results: Potency and affinity values are given separately. The source made the active and inactive calls. Unless noted, no rule for the calls is given here.

What was measured:
[1] = antimalarial activity against Dd2 strain (AID 2302;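 active = growth inhibition above 50% at the single 2 µM test dose, taken to imply half-maximal potency below 2 µM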;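 also: 0% = DMSO untreated growth and 100% = chloroquine plus artemisinin killed control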); conditions: P. falciparum Dd2 in RBCs, LDH growth readout, 72 h; at 2 µM; hits give high values
[2] = human hepatoma cell viability loss – ATP luminescence, cytotoxicity control for P. falciparum antimalarial project, primary screen (AID 2303;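 active = inhibition above 50%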;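 also: 0% = DMSO wells and 100% = digitonin-killed cells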); conditions: HepG2 viability, 24-48 h, at 10 µM, hits give high values
[3] = molecular target: L-lactate dehydrogenase (Plasmodium falciparum (isolate CDC / Honduras)) (UniProt Q27743); assay: PfLDH activity inhibition – cell lysate, 3D7 strain, counter-screen for P. falciparum growth inhibition project (AID 2304);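 also: 0% = vehicle and 100% = reference inhibitor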; conditions: P. falciparum 3D7 crude extract, LDH APAD/NBT absorbance; at 2 µM; hits give high values
Sequence of L-lactate dehydrogenase (Plasmodium falciparum (isolate CDC / Honduras)) (Q27743 whole entry, looked up): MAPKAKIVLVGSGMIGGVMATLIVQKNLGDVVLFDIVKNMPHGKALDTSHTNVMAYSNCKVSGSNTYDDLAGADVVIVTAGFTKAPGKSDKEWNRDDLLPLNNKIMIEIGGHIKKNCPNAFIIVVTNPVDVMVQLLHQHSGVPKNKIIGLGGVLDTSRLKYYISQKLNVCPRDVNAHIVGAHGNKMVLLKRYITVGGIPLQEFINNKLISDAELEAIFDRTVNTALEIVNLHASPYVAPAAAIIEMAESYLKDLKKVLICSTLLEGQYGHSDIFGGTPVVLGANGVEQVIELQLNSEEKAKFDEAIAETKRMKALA

[4] = inhibition of 3D7 malaria parasite growth – strain 3D7 (AID 2306);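 also: 0% = DMSO wells and 100% = chloroquine plus artemisinin control wells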; conditions: P. falciparum 3D7 erythrocytic growth, LDH absorbance, 72 h; at 2 µM; hits give high values
[5] = molecular target: Calcium-dependent protein kinase 1 (Plasmodium falciparum (isolate 3D7)) (UniProt P62344); assay: PfCDPK1 kinase inhibitors, biochemical, TCAMS library (AID 1159585; cut-off not given, nearly all actives have IC50 up to about 0.98 µM;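 also: inhibitors leave more ATP so luminescence rises with inhibition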); conditions: recombinant PfCDPK1, Kinase-Glo ATP depletion luminescence
Sequence of Calcium-dependent protein kinase 1 (Plasmodium falciparum (isolate 3D7)) (P62344 whole entry, looked up): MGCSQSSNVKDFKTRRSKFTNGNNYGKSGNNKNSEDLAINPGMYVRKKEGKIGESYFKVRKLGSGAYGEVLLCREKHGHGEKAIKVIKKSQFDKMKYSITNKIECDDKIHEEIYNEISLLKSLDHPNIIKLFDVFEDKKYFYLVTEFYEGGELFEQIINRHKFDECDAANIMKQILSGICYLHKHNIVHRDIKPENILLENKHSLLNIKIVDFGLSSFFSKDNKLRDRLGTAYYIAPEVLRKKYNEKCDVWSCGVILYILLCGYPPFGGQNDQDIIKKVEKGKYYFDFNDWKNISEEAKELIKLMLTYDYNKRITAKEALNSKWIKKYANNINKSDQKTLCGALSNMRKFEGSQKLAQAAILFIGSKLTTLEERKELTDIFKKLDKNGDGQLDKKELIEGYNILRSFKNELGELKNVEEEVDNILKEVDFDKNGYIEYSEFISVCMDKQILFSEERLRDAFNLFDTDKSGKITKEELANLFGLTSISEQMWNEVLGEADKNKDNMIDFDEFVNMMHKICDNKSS

[6] = molecular target: Plasmodium falciparum protein kinase 6 (PK6, PF3D7_1337100) (UniProt Q8IDW1); assay: PfPK6 kinase inhibitors, biochemical, TCAMS library (AID 1159586); conditions: recombinant PfPK6, Kinase-Glo ATP depletion luminescence
Sequence of Plasmodium falciparum protein kinase 6 (PK6, PF3D7_1337100) (Q8IDW1 1-305): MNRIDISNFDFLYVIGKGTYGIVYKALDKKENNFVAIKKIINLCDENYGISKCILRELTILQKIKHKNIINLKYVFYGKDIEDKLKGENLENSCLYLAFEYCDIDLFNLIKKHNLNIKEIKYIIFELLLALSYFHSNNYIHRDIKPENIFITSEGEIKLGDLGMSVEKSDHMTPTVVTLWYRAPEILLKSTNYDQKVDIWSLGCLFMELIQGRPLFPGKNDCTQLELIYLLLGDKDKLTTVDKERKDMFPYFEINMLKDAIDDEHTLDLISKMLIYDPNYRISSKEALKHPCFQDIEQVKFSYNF

[7] = molecular target: Protein kinase 7 (PK7), Plasmodium falciparum 3D7 (PF3D7_0213400) (UniProt Q7YTF7); assay: inhibition of Plasmodium PK7 catalytic activity – biochemical, TCAMS antimalarial set, Kinase-Glo luminescence (AID 1159587); conditions: recombinant PfPK7, Kinase-Glo ATP depletion luminescence
Sequence of Protein kinase 7 (PK7), Plasmodium falciparum 3D7 (PF3D7_0213400) (Q7YTF7 1-343): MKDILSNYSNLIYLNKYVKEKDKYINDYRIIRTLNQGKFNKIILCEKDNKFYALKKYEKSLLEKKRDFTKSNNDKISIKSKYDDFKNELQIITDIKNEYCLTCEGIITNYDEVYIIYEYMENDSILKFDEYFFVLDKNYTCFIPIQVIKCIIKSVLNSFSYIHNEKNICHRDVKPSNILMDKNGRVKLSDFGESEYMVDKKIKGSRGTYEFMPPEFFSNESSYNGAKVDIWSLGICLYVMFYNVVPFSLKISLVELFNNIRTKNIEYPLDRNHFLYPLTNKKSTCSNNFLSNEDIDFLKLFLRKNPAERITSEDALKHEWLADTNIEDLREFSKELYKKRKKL

[8] = molecular target: Calcium-dependent protein kinase 4 (Plasmodium falciparum (isolate 3D7)) (UniProt Q8IBS5); assay: PfCDPK4 kinase inhibitors, biochemical, TCAMS library (AID 1159588; cut-off not given, nearly all actives have IC50 up to about 0.91 µM); conditions: recombinant PfCDPK4, Kinase-Glo ATP depletion luminescence
Sequence of Calcium-dependent protein kinase 4 (Plasmodium falciparum (isolate 3D7)) (Q8IBS5 whole entry, looked up): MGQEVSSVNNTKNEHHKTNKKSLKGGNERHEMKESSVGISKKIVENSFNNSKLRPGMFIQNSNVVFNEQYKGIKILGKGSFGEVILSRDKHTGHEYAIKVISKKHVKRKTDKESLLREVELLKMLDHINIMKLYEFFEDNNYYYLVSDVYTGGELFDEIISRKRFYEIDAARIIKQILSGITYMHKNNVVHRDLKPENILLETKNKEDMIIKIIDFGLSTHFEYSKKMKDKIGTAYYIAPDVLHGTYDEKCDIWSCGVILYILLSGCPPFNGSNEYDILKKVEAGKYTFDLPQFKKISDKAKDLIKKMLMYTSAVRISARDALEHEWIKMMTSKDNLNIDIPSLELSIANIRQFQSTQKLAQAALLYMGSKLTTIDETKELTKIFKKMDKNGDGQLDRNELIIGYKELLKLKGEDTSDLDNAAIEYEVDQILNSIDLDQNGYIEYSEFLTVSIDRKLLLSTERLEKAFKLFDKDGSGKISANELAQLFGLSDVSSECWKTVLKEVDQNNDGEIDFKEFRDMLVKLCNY

Cc1nn(-c2ccccc2)c2sc(C(=O)N(CCCN(C)C)c3nc(-c4ccccc4)cs3)cc12
inactive: growth inhibition [1] 36% | inhibition [3] -2% | outcome [5] | outcome [6] | outcome [7] | outcome [8]
active: inhibition [2] 99% | growth inhibition [4] 95%

CC(C)(C)n1nnnc1C(c1cccnc1)N(Cc1ccccc1)Cc1ccc(Cl)cc1 (stereo not given)
inactive: growth inhibition [1] 17% | inhibition [2] 0% | inhibition [3] -1% | outcome [5] | outcome [6] | outcome [7] | outcome [8]
active: growth inhibition [4] 96%

C#C[C@H]1O[C@@H](n2cnc3c(Nc4cc(Br)cc(C(F)(F)F)c4)ncnc32)[C@H](O)[C@@H]1O
inactive: inhibition [2] 21% | inhibition [3] 4% | outcome [5] | outcome [6] | outcome [7] | outcome [8]
active: growth inhibition [1] 56% | growth inhibition [4] 94%

Cc1cccc2[nH]c(-c3ccc(-c4cccc(CNCc5ccccc5)c4)cc3)nc12
active: growth inhibition [1] 52% | growth inhibition [4] 102%
inactive: inhibition [2] 3% | inhibition [3] -1% | outcome [5] | outcome [6] | outcome [7] | outcome [8]

COc1cc(NCC(C)CNCc2cn(Cc3ccccc3)c3ccccc23)nc2ccccc12 (stereo not given)
active: growth inhibition [1] 55% | growth inhibition [4] 90%
inactive: inhibition [2] 21% | inhibition [3] -6% | outcome [5] | outcome [6] | outcome [7] | outcome [8]

COc1ccc(CNCc2cccc(-c3cccc(-c4nc5ccc(F)cc5[nH]4)c3)c2)cc1
active: growth inhibition [1] 55% | growth inhibition [4] 100%
inactive: inhibition [2] 18% | inhibition [3] 5% | outcome [5] | outcome [6] | outcome [7] | outcome [8]

COC(=O)Cn1c(C2CCN(CC3CCN(C(=O)/C=C/c4ccc(Cl)c(Cl)c4)CC3)CC2)nc2ccccc21
active: growth inhibition [4] 86%
inactive: growth inhibition [1] 2% | inhibition [2] 19% | inhibition [3] -1% | outcome [5] | outcome [6] | outcome [7] | outcome [8]

COc1cc(NC(=O)c2cc3c(C)nn(-c4cccc(C(F)(F)F)c4)c3s2)cc(OC)c1OC
inactive: inhibition [2] 0% | inhibition [3] 3% | outcome [5] | outcome [6] | outcome [7] | outcome [8]
active: growth inhibition [1] 50% | growth inhibition [4] 101%

CCOc1ccc2nc(C)cc(NN=Cc3ccc(Cl)cc3)c2c1
active: growth inhibition [1] 100% | growth inhibition [4] 100%
inactive: inhibition [2] 0% | inhibition [3] 5% | outcome [5] | outcome [6] | outcome [7] | outcome [8]

CN1Cc2ccc(NS(=O)(=O)c3ccc(-c4ccoc4)cc3)cc2C1
inactive: growth inhibition [1] 2% | inhibition [2] -3% | inhibition [3] -2% | outcome [5] | outcome [6] | outcome [7] | outcome [8]
active: growth inhibition [4] 97%

Cc1cccc(CNc2nc(C)cc(NCCC(=O)NCc3cccc(F)c3)n2)c1
inactive: growth inhibition [1] 13% | inhibition [2] 23% | inhibition [3] -1% | outcome [5] | outcome [6] | outcome [7] | outcome [8]
active: growth inhibition [4] 84%

O=C(Nc1cccc(-c2ccc(-c3nc4ccccc4[nH]3)cc2)c1)c1cnn2cccnc12
inactive: growth inhibition [1] 1% | inhibition [2] 9% | inhibition [3] -3% | outcome [5] | outcome [6] | outcome [7] | outcome [8]
active: growth inhibition [4] 87%

CCc1c(CCNCCCCCCNCCc2ccc([N+](=O)[O-])cc2)ccc(O)c1O
inactive: growth inhibition [1] 23% | inhibition [2] 5% | inhibition [3] -1% | outcome [5] | outcome [6] | outcome [7] | outcome [8]
active: growth inhibition [4] 94%

CCc1ccc(NC(=O)N(CCCn2ccnc2)Cc2csc(-c3ccc(CNCc4ccccc4)cc3)n2)cc1
active: growth inhibition [4] 103%
inactive: growth inhibition [1] 39% | inhibition [2] 9% | inhibition [3] 3% | outcome [5] | outcome [6] | outcome [7] | outcome [8]

CN1N=C2c3ccccc3CCC2C1c1ccc(C#N)cc1 (stereo not given)
active: growth inhibition [1] 85% | growth inhibition [4] 95%
inactive: inhibition [2] -9% | inhibition [3] 2% | outcome [5] | outcome [6] | outcome [7] | outcome [8]

Cc1nc2ccc3ccc(CN(C)c4ccc(C(=O)N[C@@H](CCC(=O)O)C(=O)O)cc4)cc3c2c(=O)[nH]1
active: growth inhibition [4] 95%
inactive: growth inhibition [1] 27% | inhibition [2] 42% | inhibition [3] 1% | outcome [5] | outcome [6] | outcome [7] | outcome [8]

COc1ccccc1CNc1ncc(-c2ccsc2)c(-c2nccs2)n1
active: growth inhibition [1] 84% | growth inhibition [4] 91%
inactive: inhibition [2] 14% | inhibition [3] 2% | outcome [5] | outcome [6] | outcome [7] | outcome [8]

COc1ccc(CCNCCCCCCNCCc2ccc(Cl)c3ccccc23)cc1OC
inactive: growth inhibition [1] 28% | inhibition [3] 6% | outcome [5] | outcome [6] | outcome [7] | outcome [8]
active: inhibition [2] 100% | growth inhibition [4] 100%

CCOc1ccc(OCC)c(N2CCN(CCCCNC(=O)c3ccc(NC(=O)c4ccc(Cl)cc4)cc3)CC2)c1
active: growth inhibition [4] 97%
inactive: growth inhibition [1] 40% | inhibition [2] 13% | inhibition [3] 1% | outcome [5] | outcome [6] | outcome [7] | outcome [8]

O=C(Nc1ccc(C(=O)Nc2cccc(C3=NCCN3)c2)cc1)Nc1ccc(C2=NCCN2)cc1
inactive: inhibition [2] -16% | inhibition [3] -4% | outcome [5] | outcome [6] | outcome [7] | outcome [8]
active: growth inhibition [1] 98% | growth inhibition [4] 96%
